We go through 101 compounds from PubChem BioAssay AID2501 (Southern Research Specialized Biocontainment Screening …, 2010).

The campaign covered roughly 2,200 compounds. About 1,200 (55%) were called active. The limit is not given here; nearly all actives have IC50 up to about 92 µM. The set was probably picked from earlier hits. The list shows a part of the results.

This experiment can be described thus: counter assay for TAg ATPase ADP read-out – biochemical, ADP-Hunter, fluorescence, counter-screen (AID 2501).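 Also: purified T antigen ATPase.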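 As to inhibition: higher means more inhibition.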 The note with it: series mostly up to 100 µM. In general terms: Counterscreens check selectivity or assay interference.
On to `CCn1cc(CN2CCC(n3nccc3NC(=O)c3ccccc3OC)CC2)cn1`, for which the IC50 – broadly, the concentration at which inhibition is half-maximal – is “inactive”.
For the compound `COc1cc(Cn2c(-c3ccc(O)c(OC)c3)nc3ccccc32)ccc1O`, the IC50 is 0.9 µM (active).
To `COC(=O)/C=C1/N/C(=N\c2nc(C)cc(C)n2)N(c2ccc(Cl)cc2)C1=O` belongs “inactive”; to `Cc1ccc2cn[nH]c2c1N`, 6.68 µM (active); to `CC(C)CCNC(=O)CCCc1ccccc1`, “inactive”.
On to `CC(=O)c1sc2nsc(SCCN3CCOCC3)c2c1N`, for which the IC50 is 21.3 µM (active).
Take `CCOC(=O)C[n+]1c(C)sc2ccc(OC)cc21`: the IC50 result was “inactive”.
The figure for `CN(C(=S)Nc1cccnc1)c1ccc(O)cc1` is 40.6 µM (active).
To `Cc1ccsc1C(=O)NCc1ccccc1Cl` belongs 81.4 µM (active); to `COc1cccc(C(=O)N(Cc2cc3cc(C)ccc3[nH]c2=O)C(C)C)c1`, “inactive”; to `O=C1CC(=O)N(Cc2ccco2)C(=S)N1`, “inactive”.
For the compound `CCc1nc(SCC(=O)Nc2ccc(N(C)C)cc2)n[nH]1`, the IC50 was 6.73 µM (active).
The entry for `CC1=NN(c2nc(-c3ccc(C#N)cc3)cs2)C(=O)C1` is “inactive”; for `COc1cc(/C=N\NC(=O)CC(=O)NCCc2ccccc2)ccc1O` it is 3.22 µM (active); for `COc1ccccc1N/C=C/C(=C(C#N)C#N)N(C)C` it is “inactive”.
In the case of `COC/C=C/C1=CC2=CC(=O)C(C)(OC(=O)c3cnc4ccccc4n3)C(=O)C2=CO1` (stereo unspecified), the IC50 entry is “inactive”.
`CC(=O)Oc1ccc(C(=O)OCC(=O)c2c(N)n(C)c(=O)n(C)c2=O)cc1OC(C)=O`: the IC50 was 5.13 µM (active).
Regarding `COc1cc(/C=N/NC(=O)c2ccccc2O)ccc1OC(=O)CC1SC(=O)NC1=O` (stereo unspecified), the IC50 was 33.4 µM (active).
The entry for `CCOc1ccc(C(=O)N(Cc2ccc(OC)cc2)Cc2cc3cc(OC)ccc3[nH]c2=O)cc1` is “inactive”.
Consider `O=C(CCC(=O)N1CCN(c2ccc(O)cc2)CC1)c1cccs1`, for which the IC50 was 2.87 µM (active).
The figure for `Cc1ccc(C)c(-c2nc3ccc(N)cc3[nH]2)c1` is 4.86 µM (active).
As to `Nc1ccc2nc(CCCO)[nH]c2c1`, the IC50 is 2.74 µM (active).
As to `CC(C)CC1=NN2C(=N)/C(=C\c3coc4ccccc4c3=O)C(=O)N=C2S1`, the IC50 entry is “inactive”.
To `COc1cc(/C=C2\C(C)=C(C#N)c3nc(N)c(C#N)c(C)c32)ccc1OCC(=O)O` belongs “inactive”; to `O=C(Nc1cccc(NC(=O)c2ccco2)c1)c1ccc([N+](=O)[O-])cc1`, “inactive”; to `COc1ccc(S(=O)(=O)N2CCC(NC(=O)c3ccccc3)CC2)cc1`, “inactive”.
Take `Cc1ccc2oc(=O)c(/C=C(\O)CC(C)C)nc2c1`: the IC50 was 4.38 µM (active).
To `COc1ccc(/C=N\NC(=O)c2ccc(=O)[nH]n2)cc1O` belongs 3.12 µM (active); to `O=C(c1ccc(CNS(=O)(=O)c2ccccc2)cc1)N1CCN(Cc2ccccc2)CC1`, “inactive”.
In the case of `CCc1ccc2nc3n[nH]c(N)c3cc2c1`, the IC50 is 5.76 µM (active).
The entry for `Cn1c(CCC(=O)Nc2cc(S(C)(=O)=O)ccc2Cl)nc2cc(S(=O)(=O)N3CCOCC3)ccc21` is “inactive”; for `NC1=NC(=O)S/C1=C\c1ccc(O)cc1` it is 3.6 µM (active); for `O=C1NC(=O)/C(=C/c2ccc(O)cc2)S1` it is 5.07 µM (active).
Take `O=C(CCN1CCN(c2ccccc2)CC1)N/N=C/c1ccc(O)c(O)c1O`: the IC50 result was “inactive”.
Turning to `Cc1cccc(-n2c(O)c(C=Nc3ccc(O)cc3)c3ccccc3c2=O)n1`, the IC50 was 3.7 µM (active).
To `Cc1nc2ccccc2c(=O)n1/N=C/c1cn(-c2ccccc2)nc1-c1cccs1` belongs “inactive”.
As for `O=C1CC(c2ccc(O)c(O)c2)Oc2c1ccc(O)c2O` (stereo unspecified), the IC50 was 13.6 µM (active).
With `CNC(=O)COc1ccc(C=O)cc1OC`, the IC50 entry is “inactive”.
With `C=CCN1C(=O)/C(=C\C(C)=C\c2ccccc2)SC1=S`, the IC50 entry is “inactive”.
The entry for `Cc1cnc(C(=O)Nc2ccc(S(=O)(=O)NCC(C)C)cc2)cn1` is “inactive”; for `O=C(/C=C/c1ccc(O)c(O)c1)c1ccccc1O` it is 6.57 µM (active).
The figure for `Oc1cnn(-c2ccccc2)c1` is 7.63 µM (active); for `Nc1ncc(N=Nc2cc(C(=O)O)ccc2Cl)s1` it is 12.4 µM (active); for `Oc1cc(O)c2c(c1)OC(c1ccc(O)c(O)c1)C(O)C2` (stereo unspecified) it is 3.95 µM (active).
With `CCN(CC)c1ccc(NC(=O)c2cccc(C)c2OC)c(C)c1`, the IC50 is 14.9 µM (active).
`O=C1c2sc3nc4n(c(=O)c3c2CCC1Br)CCCCC4` (stereo unspecified): the IC50 result is “inactive”.
`CCN(CC)C(=O)c1cc([N+](=O)[O-])cc2c1-c1ccc([N+](=O)[O-])cc1C2=C(C#N)C#N`: the IC50 result is “inactive”.
Turning to `Cc1cccc(-c2nn(-c3ccccc3)cc2C(=O)Nc2cccc(S(=O)(=O)NC3=NCCC3)c2)c1`, the IC50 entry is “inactive”.
In the case of `CCNC(=O)NC(=O)C(C)OC(=O)c1cc(S(=O)(=O)N2CCCCCC2)ccc1OC` (stereo unspecified), the IC50 result is “inactive”.
As for `COc1ccc(C2C3=C(N=C4SCC(=O)N42)c2ccccc2CC3)cc1` (stereo unspecified), the IC50 result was “inactive”.
The entry for `COc1ccc(N2C(=NC(C)=O)SC3CS(=O)(=O)CC32)cc1OC` (stereo unspecified) is “inactive”.
As to `Cc1nn(CC(=O)Nc2ccc(N(C)C)cc2)c(C)c1[N+](=O)[O-]`, the IC50 is 5.17 µM (active).
Turning to `COc1ccc(-n2cc(CN3CCCC3)c(-c3cccc(F)c3)n2)cc1`, the IC50 entry is “inactive”.
Regarding `CN(C)C=NC1=NN(c2cccc(C(F)(F)F)c2)CC1`, the half-maximal inhibitory concentration (IC50) is 5.93 µM (active).
To `O=C(COc1ccc([N+](=O)[O-])cc1)NNC(=O)Nc1ccc([N+](=O)[O-])cc1` belongs “inactive”; to `CCOc1cc(/C=N/NC(=O)N/N=C/c2ccc(O)c(OCC)c2)ccc1O`, 2.03 µM (active).
To `O=C(c1ccco1)N1CCN(C(=O)N2CCCC2)CC1` belongs “inactive”; to `CCOC1=C/C(=C/c2c(N)n3nc(-c4ccccc4)sc3nc2=O)C=CC1=O`, 11.2 µM (active); to `Cc1ccccc1OCC(=O)NCC(=O)OCC(=O)c1ccc([N+](=O)[O-])cc1`, “inactive”.
The figure for `COc1cc(/C(C)=N/NC(=O)CSc2nc3ccccc3[nH]2)ccc1O` is 6.48 µM (active); for `O=C1CCC(CCC(=O)N2CCCC(C(=O)c3cccc(C(F)(F)F)c3)C2)=NN1` (stereo unspecified) it is “inactive”; for `COc1cc(CNc2ccc3c(c2)CCC3)cc(OC)c1O` it is 11.4 µM (active).
On to `Cc1cccc(C)c1NC(=O)C(c1ccc([N+](=O)[O-])cc1)N(C)C(=O)c1ccccn1` (stereo unspecified), for which the IC50 entry was “inactive”.
Consider `Oc1ccccc1C(=S)N1CCCCCC1`, for which the IC50 is 13.9 µM (active).
To `Cc1ccc(C(C)NC(=S)NCc2ccc(F)cc2)cc1C` (stereo unspecified) belongs 33.9 µM (active).
As for `COCCNC(=O)C(=O)Nc1ccc(Cl)cc1C`, the IC50 entry is “inactive”.
`Cc1ccc(/C=N\NC(=O)COc2ccc(C)cc2[N+](=O)[O-])cc1`: the IC50 was 23.3 µM (active).
For the compound `CCOC(=O)c1c(C)c(C(=O)Nc2ccc(N(C)C)cc2)c(C)n1CC`, the IC50 is 10.6 µM (active).
To `Cc1ccc2c(cnn2C(=O)CCC(=O)NCc2ccccc2Cl)c1` belongs “inactive”; to `COc1ccc(CCNC(=O)CSc2nncs2)cc1`, “inactive”; to `COc1cc(/C=N\NC(=O)C2CC3C=CC2C3)ccc1O` (stereo unspecified), 7.58 µM (active).
Turning to `CCC(=O)NC(C)C(c1cccs1)N1CCN(c2ccccc2)CC1` (stereo unspecified), the IC50 entry is “inactive”.
On to `CCN(CC)c1ccc(NC(=O)c2ccccc2F)cc1`, for which the IC50 was 4.71 µM (active).
To `CC(C)(C)c1ccc(C(=O)n2cnc3ccccc32)cc1` belongs “inactive”; to `CCOc1ccc(N2C(=O)CC(N3CCOCC3)C2=O)cc1` (stereo unspecified), “inactive”; to `CN(C(=O)COC(=O)CNC(=O)CNC(=O)c1ccc(Cl)cc1Cl)c1ccccc1`, “inactive”.
As for `Oc1ccc(-c2[nH]ncc2-c2cccc3cccnc23)c(O)c1`, the IC50 was 18.1 µM (active).
As to `COc1ccc(CCNc2ccc(C(CC(N)=O)NC(=O)Cc3ccc(Br)cc3)cc2[N+](=O)[O-])cc1` (stereo unspecified), the IC50 result was “inactive”.
The figure for `C/C(=N\NC(=O)CSc1nc2ccccc2o1)c1ccc(O)cc1` is 6.4 µM (active); for `Cc1c(NC(=O)CCC2CCCCC2)cc(C(=O)N2CCOCC2)cc1[N+](=O)[O-]` it is “inactive”.
The figure for `COc1cc(/C=C2/C(=O)NN(c3ccc(Cl)c(Cl)c3)C2=O)cc([N+](=O)[O-])c1O` is 14.6 µM (active).
The entry for `O=C(NCCO)Nc1ccc2nc(-c3ccco3)c(-c3ccco3)nc2c1` is “inactive”.
With `O=C1CCCCN1CCC(=O)N1CCCC(Nc2ccccc2)C1` (stereo unspecified), the IC50 result is “inactive”.
In the case of `O=C1NN(c2ccccc2)C(=O)/C1=C/c1ccc(-c2ccc(C(=O)O)cc2)o1`, the IC50 was 13.4 µM (active).
As for `O=C(O)c1cc(Nc2cc(Cl)c3nonc3c2[N+](=O)[O-])ccc1O`, the IC50 result is “inactive”.
To `CCn1c(/C=C/c2c(C)[nH]c3ccccc23)nc2ccccc2c1=O` belongs “inactive”; to `CN(C)/C=C(\C#N)C(=O)Nc1ccc(O)cc1F`, 10.3 µM (active); to `Cc1ccc(S(=O)(=O)Cc2cc(F)c([N+](=O)[O-])cc2[N+](=O)[O-])cc1`, “inactive”.
With `COc1cc(/C=N/NC(=S)Nc2cccc(C(=O)O)c2)ccc1O`, the IC50 is 2.66 µM (active).
To `CCOC(=O)C1(C)C=C(Nc2ccc(O)cc2)C(=O)N1c1ccc(O)cc1` (stereo unspecified) belongs 2.33 µM (active); to `c1csc(CN2CCOCC2)c1`, “inactive”.
The figure for `COc1ccc(N2CSC3=C(C#N)C(c4cc(OC)c(OC)cc4OC)CC(=O)N3C2)c(OC)c1` (stereo unspecified) is 78.4 µM (active); for `Cn1cccc1/C=N/N1CCN(Cc2ccccc2)CC1` it is 21 µM (active); for `CN(C)c1ccc(NS(=O)(=O)c2cccc(Cl)c2)cc1` it is 13 µM (active).
The entry for `CCOC(=O)NC(=O)C(=CNc1cccc(C)c1)C(=O)NC(=O)OCC` is “inactive”.
Consider `CNC[C@@H](C)NC[C@@H](Cc1ccccc1)NCCc1ccccc1`, for which the IC50 entry was “inactive”.
Regarding `Cc1ncc(CO)c(/C=N/NC(=O)c2cc(O)c(O)c(O)c2)c1O`, the IC50 result was “inactive”.
On to `CCOc1ccc(CN2CCN(Cc3cccc4c3OCO4)CC2CCO)cc1` (stereo unspecified), for which the IC50 was 2.23 µM (active).
With `O=C1NN(c2ccccc2)C(=O)/C1=C\c1ccc(-c2cc([N+](=O)[O-])ccc2O)o1`, the IC50 is 6.89 µM (active).
For `C/C(=C/c1oc2ccc(O)cc2c1[N+](=O)[O-])N(C)C`, the IC50 was 5.75 µM (active).
On to `OCc1ccccc1SSc1ccccc1CO`, for which the IC50 entry is “inactive”.
